# Assay outcomes deposited in PubChem by National Center for Advancing Translational Sciences (NCATS).
# Sampled rows, rich in hits. Any-hit rate of the full collection: about 1.2%.
# GLS inh: blocks human kidney-isoform glutaminase activity; GLS enzymatic activity, qHTS titration; Potency, µM (highest dose often 45.5 µM), inactives show top-dose activity change, negative = inhibition, actives largely listed as inhibitors; actives 0.21% (n = 410,000)
# Target sequence (O94925 whole entry, looked up, canonical isoform): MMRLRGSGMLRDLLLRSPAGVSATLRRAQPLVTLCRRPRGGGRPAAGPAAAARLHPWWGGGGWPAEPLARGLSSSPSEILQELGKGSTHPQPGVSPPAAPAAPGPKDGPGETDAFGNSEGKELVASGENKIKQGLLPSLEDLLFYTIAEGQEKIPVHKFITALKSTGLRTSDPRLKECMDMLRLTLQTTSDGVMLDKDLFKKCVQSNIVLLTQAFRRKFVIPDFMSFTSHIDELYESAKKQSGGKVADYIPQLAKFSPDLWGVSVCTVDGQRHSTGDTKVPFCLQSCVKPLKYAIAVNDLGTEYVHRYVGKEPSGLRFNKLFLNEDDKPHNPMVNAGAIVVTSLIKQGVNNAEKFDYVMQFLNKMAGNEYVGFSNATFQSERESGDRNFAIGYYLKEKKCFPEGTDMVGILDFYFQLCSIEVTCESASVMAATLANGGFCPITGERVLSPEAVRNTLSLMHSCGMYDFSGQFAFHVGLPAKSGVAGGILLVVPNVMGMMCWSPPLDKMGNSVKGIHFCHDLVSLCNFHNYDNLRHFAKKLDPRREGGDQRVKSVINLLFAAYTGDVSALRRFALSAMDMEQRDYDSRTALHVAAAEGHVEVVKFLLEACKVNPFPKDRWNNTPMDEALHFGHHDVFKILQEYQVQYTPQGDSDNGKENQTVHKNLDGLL
#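 Compounds were pin-transferred onto hKGA, after which L-glutamine (1 mM solution) and a detection mix of glutamate oxidase, HRP and Amplex Red were added. Initial and 30 min RT fluorescence reads were collected.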
# IDH1 R132H inh: blocks human mutant IDH1 R132H enzyme; O75874; IDH1-R132H enzyme, NADPH consumption, diaphorase/resazurin fluorescence; Potency, µM (series often up to 76.6 µM), for the others: top-dose activity change, negative = inhibition, most hits filed as inhibitors; actives 0.093% (n = 390,000); AID 602179; further: nearly all actives have a fitted effect of over 65% in size
#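 IDH1-R132H (0.5 ug/mL dispensed) in pH 7.5 Tris buffer was preincubated 30 min with compound, then given a substrate mix of 0.016 mM NADPH and 2 mM alpha-KG for 80 min at room temperature; remaining NADPH was read by diaphorase/resazurin fluorescence.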
# rTrxR1 inhibitor: inhibitors of rat thioredoxin reductase 1; O89049; actives 1% (n = 390,000); recombinant rTrxR1, NADPH fluorescence consumption, selenite substrate; AID 588453; Potency, µM (highest dose often 114 µM), inactives show top-dose activity change, negative = inhibition, hits mostly inhibitors; further: nearly all actives have a fitted effect of over 65% in size
#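 Rat TrxR1 (90 nM in the dispensed reagent) was pre-reduced with 400 uM NADPH for 5 min at room temperature, then incubated with compound for 15 min. After 400 uM selenite was added, NADPH fluorescence (Ex 340/Em 450 nm) was followed for 8 min.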
# TrxR1 substrate: rat thioredoxin reductase 1 substrate activity. Potency, µM (titrated, usually from 114 µM), without a hit: top-dose activity change, negative = substrate turnover. O89049. actives 0.01% (n = 390,000). purified TrxR1 substrate turnover, NADPH consumption readout; further: nearly all actives have a fitted effect of over 50% in size
#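 Rat TrxR1, dispensed at 90 nM, was prereduced with 400 uM NADPH (final) for 5 min at ~22 deg C, then incubated with compound 15 min before 400 uM selenite. A first-read NADPH fluorescence drop versus no-compound background flagged substrates.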
# * hit, by the source's call; ? = inconclusive; nt = not tested or not shown; [ ] = dose if it differs, or a comment. The call rests on the fitted dose curve; in most records, active means well fitted curve in the direction sought with a large enough effect; inconclusive means small, poorly fitted or top-dose-only effect, or another doubt; inactive means no such curve, though single readings can be large; an effect the other way counts as inactive or inconclusive. On the % scale 0 is the no-effect control and ±100 the full control effect; potency means the concentration at half of the fitted maximal effect.
SMILES,GLS inh,IDH1 R132H inh,rTrxR1 inhibitor,TrxR1 substrate
COC(=O)c1ccccc1NC(=S)NC(=O)C1CCCCC1,2.1%,-7.1%,15.8µM*,-2.9%
N#CC(C#N)=Cc1ccc(OCC(=O)N2CCOCC2)cc1,-5.9%,1.7%,15.8µM*,-4.9%
O=C(O)c1ccccc1NS(=O)(=O)c1cccc(C(F)(F)F)c1,18.8%,-4.5%,6.8%,3.9%[57.1 µM]
COc1cc2c(NC3CCN(C)CC3)nc(N3CCCN(C)CC3)nc2cc1OCCCN1CCCC1,nt,nt,50.1µM*,50.5%
CCOCCCNC(=O)/C(C#N)=C/c1ccc([N+](=O)[O-])o1,2.2%,-1.2%,3.16µM*,-6.4%[57.1 µM]
COc1cc(O)c(C(C)=O)c(CC(=O)O)c1,10µM*,-7.0%,-14.9%,-5.6%
CN(CC(=O)Nc1c(Cl)cccc1Cl)C(=O)c1ccccc1SCC(=O)N1CCCC1,15.8µM*,0.9%,-11.8%,-0.7%
COc1ccc(NC2=C(NC(C)=O)C(=O)c3ccccc3C2=O)cc1,-7.4%,10.6%,17.0%[57.1 µM],-9.6%
COc1ccc(NC(=O)c2cc(S(=O)(=O)N3CCCCC3)cn2C)cc1Cl,13.6%,14.7%,8.8%[57.1 µM],-0.4%[57.1 µM]
O=c1c2cc([N+](=O)[O-])ccc2sn1-c1ccccc1,10µM*,1.0%,nt,nt
COc1ccccc1CCNC(=O)Cc1c(C)c2cc(Cl)c(O)cc2oc1=O,7.3%,10.7%,79.4µM*,963.7%
CN(C)CCCN(C(=O)c1ccc2c(c1)OCCO2)c1nc2cc3c(cc2s1)OCO3,-0.9%,1.7%,2.5%,-4.5%
COc1ccc(S(=O)(=O)Cc2ccc(C(=O)N3CCOCC3)o2)cc1,0.3%,7.3%,35.5µM*,4.2%
CCOC(=O)c1c(-c2ccc(C)o2)csc1NC(=O)CN1CCN(CC)CC1,9.7%,-4.7%,4.47µM*,6.6%
CCOc1ccc(C(C)=O)cc1N1C(=O)C2C3C=CC(O3)C2C1=O (stereo not drawn),18.0%,-1.1%,3.16µM*,6.9%
CN(c1ccccc1)S(=O)(=O)c1cc(C(=O)NCCCn2ccnc2)ccc1Cl,-4.6%,-13.3%,15.1%,0.7%
O=C(C[n+]1ccccc1Br)c1ccc(-c2ccccc2)cc1,nt,nt,?,5.9%
Clc1cccc(Cl)c1C1Nc2cccc3cccc(c23)N1,18.1%,0.0%,-4.0%,-7.1%
Cc1ccc(OCC(=O)OCc2cc(=O)n3nc(C4CCCCC4)sc3n2)cc1C,0.9%,-0.7%,11.8%[57.1 µM],-1.5%[57.1 µM]
CN(C(=O)c1ccc2c(Cl)c3c(nc2c1)CCC3)c1ccccc1F,5.5%,-11.9%,4.0%,-4.4%
COc1ccc(-c2nc(CS(=O)CC(=O)NCCC3=CCCCC3)c(C)o2)cc1 (stereo not drawn),-4.4%,15.1%,15.8µM*,-3.2%[57.1 µM]
Cc1cc(C)c(NC(=O)CCn2c(=O)c3cccn3c3cccnc32)c(C)c1,-3.7%,-8.4%,23.3%,12.7%
O=C(CNC(=O)c1ccccc1)Sc1ccccc1,9.5%,2.0%,12.6µM*,3.9%
Cc1cc(C)c2nc(N3C(=O)C(O)=C(C(=O)c4ccco4)C3c3ccc(O)cc3)sc2c1 (stereo not drawn),7.1%,46.5µM*,-20.5%,-2.4%
Cc1cccc(Sc2c([N+](=O)[O-])ncn2C)c1,0.7%,-1.6%,?,-2.1%[57.1 µM]
SMILES,GLS inh,IDH1 R132H inh,rTrxR1 inhibitor,TrxR1 substrate
CCCC(=O)OCCNc1cc(SCCC(=O)OC)c2nonc2c1[N+](=O)[O-],-5.3%,-3.5%,10µM*,-11.5%
Cc1cc(/C=C2\SC(=S)NC2=O)c(C)n1C,0.0%,-5.7%,25.1µM*,-18.1%
Cc1nc(CNC(=O)CC2C(=O)NCCN2Cc2ccoc2)nc2c1CCCC2 (stereo not drawn),-7.2%,0.0%,50.1µM*,5.1%
COCCNC(=O)C1(C)CCN(C(=O)c2cc(C(C)(C)C)nn2C)C1 (stereo not drawn),0.8%,nt,nt,nt
Cc1ccc(/C=C2\SC(=S)N(C3CCS(=O)(=O)C3)C2=O)o1 (stereo not drawn),?,-5.0%,15.8µM*,-18.3%
Brc1ccc(C2Nc3cccc4cccc(c34)N2)o1,27.8%,15.8%,25.1µM*,3.4%
Cc1ccc(C(CC(=O)N2CCOCC2)c2ccco2)cc1 (stereo not drawn),9.2%,3.9%,44.7µM*,1.7%
CC1(C)Cc2c(C#N)c(OCC(=O)c3ccccc3)nc(-c3ccoc3)c2CO1,-0.6%,-3.1%,50.1µM*,-3.7%
COc1cc(Cl)c(C)cc1NC(=O)c1cc2c(=O)oc3ccccc3c2s1,-11.0%,-9.4%,21.8%,9.2%[2.29 µM]
CC(C)c1ccc(CN(C(=O)/C=C/c2ccco2)C2CCS(=O)(=O)C2)cc1 (stereo not drawn),11.7%,2.9%,14.1µM*,0.1%[57.1 µM]
CCSc1nc(N2CCOCC2)c2c(c1C#N)CCCC2,5.5%,-2.4%,10.5%[57.1 µM],8.4%[57.1 µM]
